Bioassay records (PubChem)
This is a sample that favours compounds with a hit; in the whole collection about 0.52% have one here.
Vif-APOBEC3G blk: qHTS for Inhibitors of Vif-A3G Interactions: qHTS; AID 602310, 2012; 0.076% of 410,000 active; Potency, µM (titrated, usually from 46.1 µM), hits mostly inhibitors; HeLa A3G-eYFP + Vif (tagged APOBEC3G with the HIV-1 protein that degrades it), YFP fluorescence, overnight; further: nearly all actives have a fitted effect of over 60% in size
Target sequence (Q9HC16 whole entry, looked up): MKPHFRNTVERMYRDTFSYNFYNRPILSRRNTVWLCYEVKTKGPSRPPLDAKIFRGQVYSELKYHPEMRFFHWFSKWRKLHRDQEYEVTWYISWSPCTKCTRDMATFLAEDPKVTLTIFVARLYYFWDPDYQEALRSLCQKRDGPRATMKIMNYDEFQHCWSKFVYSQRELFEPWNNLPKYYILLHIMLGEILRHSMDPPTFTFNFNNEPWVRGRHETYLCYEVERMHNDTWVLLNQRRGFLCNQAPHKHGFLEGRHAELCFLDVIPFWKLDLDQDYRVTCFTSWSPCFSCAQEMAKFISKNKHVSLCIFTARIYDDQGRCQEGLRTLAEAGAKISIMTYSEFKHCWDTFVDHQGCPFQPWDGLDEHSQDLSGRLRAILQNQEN
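Read-out is eYFP fluorescence (Ex 488/Em 500-530) from Vif-expressing HeLa A3G-eYFP cells; more signal means A3G escaped Vif-mediated degradation. Cells plated overnight, compound pinned in, incubated overnight at 37 deg C.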
Vif-APOBEC3F blk: qHTS for Inhibitors of Vif-A3F Interactions: qHTS; HeLa A3F-eYFP + Vif (tagged APOBEC3F with the HIV-1 protein that degrades it), YFP fluorescence increase; Potency, µM (doses to about 46.1 µM); 0.2% of 390,000 active; further: nearly all actives have a fitted effect of over 65% in size
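HeLa cells stably expressing A3F-eYFP plus Vif, plated and incubated overnight at 37 deg C, then exposed to compounds overnight at 37 deg C. Blocked degradation read as raised yellow fluorescence (Ex 488/Em 500-530).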
Epigenetic reg: Quantitative High-Throughput Screen for Regulators of Epigenetic Control; 0.2% of 280,000 active; murine LDR cells, GFP reporter derepression, 30 h; AID 1865, 2009; Potency, µM (titrated, usually from 53.9 µM), most hits filed as activators; further: nearly all actives have a fitted effect of over 60% in size
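Readout is the number of GFP-expressing murine LDR cells, counted by cytometry following washing. Cells were treated with compound for 30 h at 37 C; the stably integrated CMV-GFP locus is normally silent.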
PINK1 expr mod: A Quantitative High throughput Screen to Identify Chemical Modulators of PINK1 Expression. PINK1 immunofluorescence, high-content cytometry, 24 h. Potency, µM (doses to about 76.6 µM), actives largely listed as activators. 0.2% of 410,000 active; active means well fitted activation curve with a large enough effect; inconclusive means small, poorly fitted or top-dose-only effect; cell line not stated here; further: nearly all actives have a fitted effect of over 65% in size
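PINK1 protein, normally rapidly degraded, was detected by immunofluorescence after 24 hour compound treatment of a stable cell line. Titration data (5 concentrations) came from laser-scanning cytometry, with CCCP-treated wells as controls.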
Hits are given with their value. Unless noted, the call rests on the fitted dose curve; in most records, active means well fitted curve in the direction sought with a large enough effect; inconclusive means small, poorly fitted or top-dose-only effect, or another doubt; inactive means no such curve, though single readings can be large; an effect the other way counts as inactive or inconclusive.

For Cc1ccc(-c2nc3ccccc3s2)cc1NC(=O)c1cc(-n2cnnc2)ccc1Cl the results were Vif-APOBEC3G blk inactive, Vif-APOBEC3F blk inactive, Epigenetic reg inactive and PINK1 expr mod 3.5µM.
CC(C)[C@@H]1CC[C@@H](C)C[C@H]1OC(=O)C[n+]1cc(-c2ccc(Cl)cc2)n2c1CCCCC2 was read as Vif-APOBEC3G blk inactive, Vif-APOBEC3F blk inactive, Epigenetic reg inactive and PINK1 expr mod inconclusive.
Screening COC(=O)c1cc(CNC(=O)c2cccc(F)c2)cc(NC(=O)c2ccccc2OC)c1 returned PINK1 expr mod inactive.
COc1cc2c3nnc(-c4ccc(F)cc4)c-3cn(Cc3cccc(C)c3)c2cc1OC was read as Vif-APOBEC3G blk inactive, Vif-APOBEC3F blk inconclusive, Epigenetic reg 3.55µM and PINK1 expr mod inconclusive.
`CCC(=O)Nc1ccc2c(c1)C(=O)N(C1CCCCC1)C2=O` gave Vif-APOBEC3G blk inactive, Vif-APOBEC3F blk inactive, Epigenetic reg inactive and PINK1 expr mod 3.5µM.
For COCC(=O)Nc1cc(C(=O)N2CCCCC2c2nccn2C)cc2nc(-c3ccccc3)n(C)c12 (stereo not given) the results were PINK1 expr mod inactive.
`Cc1noc(C)c1C(=O)OCC(=O)Nc1ccccc1SCC#N` gave Vif-APOBEC3G blk inactive, Vif-APOBEC3F blk 22.4µM and PINK1 expr mod inactive.
Screening Cc1ccc(OCC(=O)N/N=C/c2ccccc2)c([N+](=O)[O-])c1 returned Vif-APOBEC3G blk inactive, Vif-APOBEC3F blk inactive, Epigenetic reg inactive and PINK1 expr mod inactive.
Screening COc1ccccc1-c1ccnc(-n2ncc(C(=O)N(C)C(C)c3nc(C)cs3)c2C2CC2)n1 (stereo not given) returned PINK1 expr mod inactive.
Screening CCN1/C(=C2\SC(=S)N(Cc3ccccc3)C2=O)Sc2ccccc21 returned Vif-APOBEC3G blk inactive, Vif-APOBEC3F blk inconclusive, Epigenetic reg 12.6µM and PINK1 expr mod inconclusive.
Screening CC(C)(C)c1ccc(S(=O)(=O)N[C@H]2CC[C@@H](n3cc(C(=O)N4CCCC4)nn3)CC2)cc1 returned PINK1 expr mod inactive.
For CC[n+]1c(/C=C/N(C)c2ccccc2)oc2ccc(F)cc21 the results were Vif-APOBEC3G blk 3.98µM, Vif-APOBEC3F blk inconclusive, Epigenetic reg inactive and PINK1 expr mod inactive.
`CCN1C(=O)/C(=C2/Sc3ccc(OC)cc3N2C)SC1=Nc1cccc(O)c1` gave Vif-APOBEC3G blk 10µM, Vif-APOBEC3F blk inconclusive, Epigenetic reg inconclusive and PINK1 expr mod inactive.
For O=C1NC(=O)C(Cc2ccccc2F)(C2CCN(Cc3cccn3-c3cccnc3)CC2)N1 (stereo not given) the results were PINK1 expr mod inactive.
For COc1ccccc1-c1cc2c(c(OC)c1)OCCN(C(=O)Cn1nc(-c3ccccc3)c3ccccc3c1=O)C2 the results were PINK1 expr mod inactive.
Screening Cc1ccc(Nc2sc(C(=O)c3ccccc3)c(N)c2C(=O)Nc2ccc(Cl)cc2)cc1 returned Vif-APOBEC3G blk inactive, Vif-APOBEC3F blk inactive, Epigenetic reg inactive and PINK1 expr mod 39.8µM.
`COC(=O)[C@@H]1CCCN1C(=O)c1cnn(-c2nccc(-c3cc(C)sc3C)n2)c1C1CC1` gave PINK1 expr mod inactive.
`COc1ccc(-n2c(-c3ccc(Cl)cc3)c[n+]3c2CCc2ccccc2-3)cc1` gave Vif-APOBEC3G blk inactive, Vif-APOBEC3F blk inactive, Epigenetic reg inactive and PINK1 expr mod 31.6µM.
Cc1ncsc1CCC(=O)N1CCCC(c2nc(-c3ccncc3)ncc2-c2ccccc2)C1 (stereo not given) was read as PINK1 expr mod inactive.
Cc1ccc(F)cc1S(=O)(=O)NCc1nc(N2CCCC2)c2cccc(C)c2n1 was read as PINK1 expr mod inactive.
For Cc1nn(C)cc1CNc1nc(C)c(-c2ccn(CC3COc4ccccc4O3)n2)s1 (stereo not given) the results were PINK1 expr mod inactive.
CCN1/C(=C2/SC(=S)N(NC(C)=O)C2=O)Sc2ccccc21 was read as Vif-APOBEC3G blk inconclusive, Vif-APOBEC3F blk inconclusive and PINK1 expr mod 22.4µM.
For Cc1ccc(N/C=C2/Sc3ccccc3NC2=O)cc1 the results were Vif-APOBEC3G blk inconclusive, Vif-APOBEC3F blk inconclusive, Epigenetic reg inconclusive and PINK1 expr mod 39.8µM.
`CCc1ccc(-c2cc(C(F)(F)F)n3nc(C(=O)Nc4cnn(Cc5ccc(C)cc5)c4)cc3n2)s1` gave Vif-APOBEC3G blk inconclusive, Vif-APOBEC3F blk 11.2µM, Epigenetic reg inconclusive and PINK1 expr mod inactive.
`O=C(Nc1ccc(Cl)c(Cl)c1)N1CCCCCC1` gave Vif-APOBEC3G blk inactive, Vif-APOBEC3F blk inactive and PINK1 expr mod inactive.
COc1ccc(S[C@@H]2C[C@@H](C(=O)Nc3ccc4nccnc4c3)N(C3Cc4ccccc4C3)C2)cc1 was read as PINK1 expr mod inactive.
For CCOC(=O)N1CCN(C(=O)c2ccc(Cn3c(=S)[nH]c4ccc(Br)cc4c3=O)cc2)CC1 the results were Vif-APOBEC3G blk inactive, Vif-APOBEC3F blk inactive and PINK1 expr mod 25µM.
`CCOC(=O)C1=C(O)c2ccccc2C(=O)/C1=C\c1ccc(C)cc1` gave Vif-APOBEC3G blk inconclusive, Vif-APOBEC3F blk 25.1µM, Epigenetic reg inconclusive and PINK1 expr mod inactive.
`COCC(=O)Nc1cc(C(=O)N2CCN(C)C(c3ccccc3)C2)c2c(c1)nc(-c1ccncc1)n2C` (stereo not given) gave PINK1 expr mod inactive.
For CCN1CCCC1CNC(=O)c1cnn(-c2nccc(-c3cc4ccccc4o3)n2)c1C1CC1 (stereo not given) the results were PINK1 expr mod inactive.
For COc1cccc(CNC(=O)c2c(OC)cc(=O)n3c2CCN(C(=O)c2ccc(C)nc2)CC3)c1 the results were PINK1 expr mod inactive.
COc1ccccc1C1CN(CC(=O)N2CCC(C(O)c3ccccn3)CC2)Cc2ccccc2O1 (stereo not given) was read as PINK1 expr mod inactive.
CC[n+]1c(/C=C2\C=C(C)CC(C)(C)C2)sc2ccccc21 was read as Vif-APOBEC3G blk inactive, Vif-APOBEC3F blk inactive, Epigenetic reg inactive and PINK1 expr mod 13µM.
For COc1ccc(C(C#N)=Cc2ccccc2OC)cc1 the results were Vif-APOBEC3G blk inactive, Vif-APOBEC3F blk inactive and PINK1 expr mod inactive.
Screening O=C1Nc2ccccc2Oc2cc([N+](=O)[O-])cc(Oc3ccccc3)c21 returned Vif-APOBEC3G blk inconclusive, Vif-APOBEC3F blk inconclusive, Epigenetic reg inconclusive and PINK1 expr mod inactive.
Cc1nc(C)c(C(=O)N2CCc3c(cnc(C)c3CNC(=O)c3cncs3)C2)s1 was read as PINK1 expr mod inactive.
Screening COc1ccc(CN2CCCC(n3cc(C(=O)NC4CCCC4)nn3)C2)c(O)c1 (stereo not given) returned PINK1 expr mod inactive.
Screening CCOc1ccc(C(=O)Nc2cc(-c3nc4ccccc4[nH]3)ccc2Cl)cc1[N+](=O)[O-] returned Vif-APOBEC3G blk 12.6µM, Vif-APOBEC3F blk inactive, Epigenetic reg inactive and PINK1 expr mod inactive.
For COc1cc(CN2CCC3(CCC(CNC(=O)c4ccccc4)O3)CC2)cc(OC)c1 (stereo not given) the results were PINK1 expr mod inactive.
CCOC(=O)C1=C(C)OC(=Cc2ccccc2)C1=O was read as Vif-APOBEC3G blk inactive, Vif-APOBEC3F blk inactive and PINK1 expr mod inactive.
`Oc1ccc(/C=N\Nc2nncc(-c3ccccc3)n2)cc1` gave Vif-APOBEC3G blk 11.2µM, Vif-APOBEC3F blk inactive, Epigenetic reg inactive and PINK1 expr mod inactive.
